Measurements published in PubChem BioAssay AID1347131 (National Center for Advancing Translational Sciences (NCATS), 2019).
The whole screen tested about 410,000 compounds, of which about 2,000 (0.49%) were called active. A call without a number means that no potency is given here. Inconclusive results (about 8%) are left out. The sample holds actives, similar compounds and a random draw of the others, so the mix is not that of the screen. Calls follow the shape of the full dose curve; tested in HEK293 reporter line.

Test: qHTS Assay for Foot and Mouth Disease Virus Antivirals: Primary Screen against the MLPCN compound library; also: nearly all actives have a fitted effect of over 55% in size
Settings: FMDV antiviral cell-based qHTS; series mostly up to 57.9 µM
Potency is read from the fitted curve at half-maximal effect.

SMILES	Potency
CCOC(=O)CC1(C)NC(C(=O)O)C(C)(C)S1 (stereo unspecified)	inactive
O=C(O)C1C2C=CC(C2)C1C(=O)Nc1ccc2c(c1)OCCO2 (stereo unspecified)	inactive
O=C(COC(=O)/C=C/c1cccs1)Nc1ccc(Cl)cc1F	inactive
CCn1c(=S)sc2c(=O)n(CC(=O)Nc3cccc(Cl)c3)c(C)nc21	inactive
Cc1ccc2nc(NC(=O)c3ccco3)sc2c1	12.6 µM (active)
Cc1ccc(S(=O)(=O)N/N=C/c2ccc(OCC(=O)N3CCOCC3)cc2)cc1	inactive
Cc1nc2nc(-c3ccc(Cl)cc3)cn2nc1C	10 µM (active)
COc1cccc2cc(C(=O)Nc3cccc(C)n3)c(=O)oc12	8.91 µM (active)
Cc1cc(C)cc(-n2c(SCC(=O)Nc3cccc(F)c3)nc3c([nH]c4ccccc43)c2=O)c1	inactive
Cc1cc(C)n2c(Nc3c(C)cccc3C)c(-c3ccccn3)nc2n1	inactive
COc1cc2[nH]c(=S)nc(NC3CCCCCC3)c2cc1OC	inactive
Brc1ccc([C@H]2C=C[C@H]3CCCN4CC[C@H]2[C@@H]3[C@]42CO2)cc1	inactive
CC(=O)Nc1ccc(S(=O)(=O)c2ccc([N+](=O)[O-])cc2)cc1	inactive
O=C1NC(=O)N(Cc2ccccc2)C(=O)/C1=C\N1CCCc2ccccc21	inactive
Brc1ccc(C2C3=C(Nc4ncnn42)c2ccccc2OC3c2ccncc2)cc1 (stereo unspecified)	17.8 µM (active)
c1ccc(Sc2cccc3ccccc23)c(CNC2=NCCN2)c1	inactive
CC(C)c1cc(Br)ccc1OCCCN1C(=O)NC(C)(C)C1=O	28.2 µM (active)
Cc1nc2cc(C(F)(F)F)ccc2n1C1CCN(Cc2nnnn2Cc2cccs2)CC1	inactive
CN(CC(=O)NCc1ccccc1)CC(=O)Nc1ccc(Cl)c(C(F)(F)F)c1	inactive
O=S(=O)(N/N=C\c1cccc(F)c1)c1ccccc1	inactive
CCOc1ncccc1C(=O)Nc1cc(S(=O)(=O)N(CC)CC)ccc1N1CCOCC1	inactive
Cn1c(SCC(=O)NCC2CCCO2)nnc1-c1c[nH]c2ccccc12 (stereo unspecified)	inactive
COc1ccc(CN2C(=O)NC(=O)/C(=C/c3ccoc3)C2=O)cc1	inactive
COc1ccc(C[C@H]2CN3C(=NC[C@@H]3Cc3ccc(O)cc3)N2C[C@H](C)NC(=O)CCC2CCCCC2)cc1	inactive
C=C(C(=O)c1ccccc1)C(c1ccccc1)C(C)C(=O)c1ccccc1 (stereo unspecified)	inactive
CC(=O)NNC(=S)NC(=O)C(c1ccccc1)c1ccccc1	inactive

SMILES	Potency
C/C(=N\NC(=O)c1cc(-c2cccs2)nc2ccccc12)c1ccccn1	inactive
CCOc1ccc(S(=O)(=O)N2CCC(n3c(C)nc4cccnc43)CC2)cc1	inactive
COc1cc(NC(=O)N2CCC3(CC2)Nc2ccccc2-n2cccc23)cc(OC)c1OC	inactive
CCn1nc(-c2ccccc2)c2nc3ccccc3nc21	inactive
Cc1ccc(C(=O)COC(=O)c2cccc(NC(=O)c3ccc([N+](=O)[O-])cc3[N+](=O)[O-])c2)cc1	20 µM (active)
CCn1c(SCC(=O)N/N=C/c2c[nH]c3ccccc23)nnc1-c1ccc(Cl)cc1	inactive
c1nc(NCc2ccc3c(c2)OCO3)c2cc(-c3ccc4c(c3)OCCO4)ccc2n1	inactive
COc1ccc(N2CCOCC2)c(NC(=O)c2cc3ccccc3o2)c1	inactive
Cc1cc(-c2nc3ccccc3s2)ccc1N	7.94 µM (active)
COc1ccccc1CNC(=O)c1ccc(CS(=O)(=O)c2ccccc2C)o1	inactive
O=S(=O)(c1ccc(Cl)cc1)c1nnn2c1nc(NC1CCCCC1)c1sccc12	inactive
CCCOc1ccccc1C(=O)N(Cc1cccc(Br)c1)C1CCS(=O)(=O)C1 (stereo unspecified)	inactive
CCCNC(=O)c1ccc(-c2nc3ccccc3s2)s1	14.1 µM (active)
Cc1ccc2nc(-c3ccc(NC(=O)CCN4C(=O)c5ccccc5C4=O)cc3)sc2c1	7.08 µM (active)
CCCn1c(NC(=O)CCNC(=O)c2ccccc2Cl)nc2ccccc21	inactive
COC(OC)C12c3ccccc3C(c3ccccc31)C1C(=O)N(c3cccnc3)C(=O)C12 (stereo unspecified)	inactive
CC1Cc2nc(SCC(=O)N3CCN(c4ccccc4)CC3)n(C)c(=O)c2S1 (stereo unspecified)	inactive
NC(=O)c1ccsc1NC(=O)CCS(=O)(=O)c1ccc(F)cc1	inactive
Cc1ccc(C(=O)Cn2c(=N)n(N)c3ccccc32)cc1	inactive
COc1ccc(OCC(=O)Nc2nccs2)cc1	15.8 µM (active)
Cc1cccc(CNc2ncnc3ccc(-c4ccc5c(c4)OCCO5)cc23)c1	inactive
CC1(Cc2ccc(C(F)(F)F)o2)C(=O)Nc2cc(-c3ccc(F)cc3F)ccc21 (stereo unspecified)	inactive
CCc1c(C)c2ccc(O)c(CN3CCN(c4ccccc4)CC3)c2oc1=O	inactive
Cn1c(-c2ccccc2)cc2onc(-c3ccccc3)c2c1=O	8.91 µM (active)
COc1ccc(C=NNc2nc3ccccc3s2)cc1	15.8 µM (active)
CCc1cccc(C)c1Nc1c(-c2ccccc2)nc2sccn12	inactive

SMILES	Potency
COc1ccccc1N/C=C/c1onc(C)c1[N+](=O)[O-]	12.6 µM (active)
COc1cc(/C=C2\SC(=S)N(CC(=O)NC(C)(C)C)C2=O)cc(OC)c1OC	inactive
Cc1sc(NC(=O)c2ccccc2)c(C(=O)c2ccccc2)c1C	inactive
Cc1ccccc1OCc1n(CC(=O)OC2CC(C)CCC2C(C)C)c2ccccc2[n+]1C (stereo unspecified)	17.8 µM (active)
CCCCCc1nnc(NC(=O)c2cccc(S(=O)(=O)N3CCOCC3)c2)s1	inactive
Cn1c(=O)[nH]c(=O)c2c1nc(N1CCCCC1)n2CC(O)COc1ccc([N+](=O)[O-])cc1 (stereo unspecified)	10 µM (active)
CCn1c(SCC(=O)Nc2cccc(NC(C)=O)c2)nc2c([nH]c3ccccc32)c1=O	inactive
COc1ccc(/C=C2\CN(Cc3ccccc3)C/C(=C\c3ccc(OC)cc3)C2=O)cc1	inactive
CN(c1ccc(C(=O)NCc2cccnc2)cc1)S(=O)(=O)c1ccc(Cl)cc1	inactive
N#C/C(=C/c1ccc(N2CCOCC2)o1)c1nc2ccccc2[nH]1	8.91 µM (active)
Cc1cc(C)cc(NC(=O)c2ccc3c(c2)nnn3C2CCCC2)c1	inactive
O=C(COc1ccc(F)cc1)Nc1ccc2nc(SCC(=O)N3CCc4ccccc43)sc2c1	inactive
COc1ccccc1NC(=O)C1=C(C)NC(SCC(=O)c2ccccc2)=C(C#N)C1c1ccco1 (stereo unspecified)	inactive
CCCCn1c(N)c(N(CCC(C)C)C(=O)c2ccc3c(c2)OCO3)c(=O)[nH]c1=O	inactive
C=CCn1c(SCC(=O)Nc2nc3ccccc3s2)nnc1-c1ccccc1O	25.1 µM (active)
CCOc1ccc(CNC(=O)CCCn2ccc3cc(S(=O)(=O)N4CCCC4)ccc32)cc1	inactive
CCCCCn1nc(C(=O)OCC(=O)c2c(N)n(C)c(=O)n(C)c2=O)c2ccccc2c1=O	inactive
Cc1ccc(-n2ncc3c(NC4CCCCC4)ncnc32)cc1	20 µM (active)
CCc1ccc(OCc2ccc(C(=O)O)o2)cc1	10 µM (active)
O=C(NCc1ccc(F)cc1)C(=O)NCC(c1cccs1)S(=O)(=O)c1cccs1 (stereo unspecified)	inactive
CS(=O)(=O)c1ccc(C(=O)Nc2cccc(-c3nc4ccccc4[nH]3)c2)cc1	inactive
CN(C)Cc1n[nH]c(=O)c2ccccc12	inactive
CCCCCn1c(NC(=O)c2ccco2)c(C(=O)OCC)c2nc3ccccc3nc21	inactive
CCOC(=O)/C(O)=C(\C#N)c1nc2ccccc2[nH]1	inactive
Cc1ccccc1CN1C2=NCCN2c2ccccc21	inactive
COc1ccccc1C(=O)Nc1ccc(C(=O)c2ccccc2)cc1	inactive

SMILES	Potency
COc1ccc(NC(=O)NC23CC4(C)CC(C)(CC(C)(C4)C2)C3)cc1OC	inactive
COc1ccc(NC(=O)CN(C)C(=O)c2cccc(S(=O)(=O)N3CCN(c4ccccc4)CC3)c2)cc1	inactive
CCc1ccc(C2CC(c3cccc(OC)c3)n3nc(N)nc3N2)cc1 (stereo unspecified)	inactive
Cc1nc(SCC(=O)NCCc2ccccc2)nc(C)c1C	inactive
COc1ccc(CCNC(=O)/C(C#N)=C/c2ccc(OCC(=O)NCC3CCCO3)cc2)cc1OC (stereo unspecified)	inactive
Nc1nonc1C(=O)NCCNCc1ccc(Cl)c(Cl)c1	inactive
CCOC(=O)c1ccc[n+](C(C)C(=O)c2ccc(-c3ccccc3)cc2)c1 (stereo unspecified)	inactive
COc1ccc(-c2nsc3c(N4CCCCC4C)ncnc23)cc1 (stereo unspecified)	inactive
N#C/C(=C\c1ccc(N2CCOCC2)o1)c1nc2ccccc2[nH]1	10 µM (active)
COc1ccc(-c2nc(NC(=O)c3c(C)noc3C)sc2C)cc1	inactive
COc1cccc(CNC(=O)c2cccc(S(=O)(=O)N3CCN(c4ccc(F)cc4)CC3)c2)c1	inactive
COc1ccc(Br)cc1CNC(=O)CCc1nc(-c2ccc(C)cc2)no1	inactive
Cc1ccc(Cl)c(OCCN2CCc3ccccc3C2)c1	inactive
CCNc1nc2c(c(=O)n(Cc3ccccc3)c(=O)n2C)n1Cc1ccccc1	inactive
COc1ccc(NS(=O)(=O)c2cc(NC(=O)c3ccc(=O)[nH]c3)ccc2N2CCOCC2)cc1	inactive
COc1cc(C)c(-c2[nH]ncc2-c2csc(C)n2)c(O)c1	inactive
CC(=O)c1cc(-c2ccccc2)n(CC(=O)Nc2ccc(C)c(C)c2)c1C	inactive
O=C(CSc1nc(=O)n(CCN2CCOCC2)c2c1CCC2)Nc1ccc(OC(F)(F)F)cc1	inactive
CC(C)CC(=O)Nc1nnc(SCC(=O)Nc2ccc(F)cc2)s1	inactive
CCCCN1C[C@H](CSC)[C@@H](CC(=O)NC)C1=O	inactive
O=C(CSC1=NCCS1)N1CCN(c2ccccc2)CC1	inactive
COc1ccc(-c2nsc3c(N4CCCCC4)ncnc23)cc1	inactive
Cc1occc1C(=O)NNC(=S)Nc1ccccc1	inactive
